Test results taken from PubChem BioAssay (NCI).
Compounds without any hit were thinned out: in the full panel of roughly 83,000, 20% have a hit.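 Method: cells in 96-well plates; compound added at one concentration; 48 h incubation; percent growth measured; values under 10 scored active.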 The source made the active and inactive calls.

Tested on: BT-549 breast
Assay: NCI-60 one-dose screen, 48 h (100 = growth as untreated, 0 = no growth, -100 = all killed)
Conditions: 10 µM unless noted

SMILES | growth
CC(C)C[C@H](NC(=O)/C=C/Cn1ccc2ccccc2c1=O)B(O)O | 27.9% (inactive)
C[C@]12CCC(=O)C=C1CC[C@H]1[C@@H]3C[C@@H](O)[C@](O)(C(=O)CO)[C@@]3(C)C[C@H](O)[C@@]12F | 99.4% (inactive)
CNNc1ncnc2c1cnn2-c1ccc(S(N)(=O)=O)cc1 | 109% (inactive)
O=C(C(=O)c1cc(Br)ccc1O)c1cc(Br)ccc1O | 21.7% (inactive)
COc1ccc(/C=C2\CCc3ccccc3C2=O)cc1 | 97.9% (inactive)
CC(C)N(Cc1ccccc1)c1c(S)ssc1=S | -4.86% (active)
O=C1C=CC(=O)N1c1ccccn1 | 104% (inactive)
COc1cccc(/C=N\NC(=O)c2ccncc2)c1O | 49.8% (inactive)
CN[C@@H]1C(OC2[C@H](O[C@H]3[C@H](O)[C@@H](O)[C@H](N=C(N)N)[C@@H](O)[C@@H]3N=C(N)N)OC(C)[C@]2(O)CO)OC(CO)C(O)C1O (stereo not given in full) | 112% (inactive)
CC(C)Sc1nc(-c2ccc(Br)cc2)c(C#N)c(N2CCCCC2)n1 | 109% (inactive)
O=CN1N=C(c2ccc(Nc3ccnc4cc(Cl)ccc34)cc2)CC1c1ccc(Cl)cc1 (stereo not given) | 55.3% (inactive)
O=C(O)c1ccc2cccnc2c1O | -16.5% (active)
O=C(Nc1ccc2c(c1)C(=O)c1ccccc1-2)c1ccccc1 | 104% (inactive)
Nc1ccccc1C#Cc1ccccc1C#Cc1ccc(OCCCCCCOc2ccc(C#Cc3ccccc3C#Cc3ccccc3N)cc2)cc1 | 104% (inactive)
O=C(CC(C(=O)c1ccccc1)N1CCN(Cc2ccccc2)CC1)c1ccccc1 (stereo not given) | 101% (inactive)
